A word on the inhibition: it is the change of the read-out against control, counted positive when it falls.

In this experiment the target is Glucose transporter (Leishmania mexicana) (UniProt O61059). Kind of experiment: ST_JUDE_LEISH: Cytotoxicity at 2uM final concentration against transgenic Leishmania Mexicana promastigotes LmGT2 that are glucose transport deficient and complemented with the L. Mexicana glucose transporter 2. Activity is measured by DNA content using SYBR green in vitro. The class given is functional.
Take `Cc1cccc2nc(-c3cccc(-c4ccc(NC(=O)C(C)CN(C)C)cc4)c3)[nH]c12` (stereo not given): the inhibition is -1.14%.

Consider `CNCc1ccc(-c2cccc(CNCc3ccc(-c4ccccc4)cc3)c2)c(C(=O)OC)c1`, for which the inhibition was 2.91%.

For the molecule `Cc1cc(F)ccc1[C@H]1CNCCN1C(=O)N(C)C(C)(C)c1cc(C(F)(F)F)cc(C(F)(F)F)c1`, the inhibition is -1.4%.

As to `CCCC(CC)n1ccc2c3c(N)nc(N)nc3ccc21` (stereo not given), the inhibition worked out at 57.8%.

As for `Cc1cc(N[C@@H](Cc2ccccc2)C(=O)NCc2cccc(F)c2)nc(Nc2ccccc2)n1`, the inhibition stood at 2.63%.

`O=C(NCCc1ccccc1)N(Cc1ccccc1-c1cccc(CNCCc2ccccc2)c1)C1CCN(Cc2ccccc2)CC1`: the inhibition stood at 5.48%.

On to `CCN(CC)CCN(Cc1ccc(-c2ccc(C(F)(F)F)cc2)nc1)C(=O)Cn1c(SCc2ccc(F)cc2)nc(=O)c2sccc21`, for which the inhibition came to 1.84%.

As to `O=C(/C=C/c1ccc(Cl)c(Cl)c1)NCCCCCN1CCC(NC(=S)Nc2ccc(Cl)cc2)CC1`, the inhibition was 6.39%.

As to `COc1cc2nc(NCc3cccc(CNC(=O)c4ccc(-c5ccc(C(C)=O)cc5)cc4)c3)nc(N)c2cc1OC`, the inhibition is 0.66%.

`Cc1cc(=NN=Cc2ccccc2F)c2ccccc2[nH]1`: the inhibition stood at 1.44%.

For `O=[N+]([O-])c1cccc(/C=N/Nc2ccnc3cc(F)ccc23)c1`, the inhibition was 1.01%.

In the case of `Cc1cc(C)c2c(c1)C(=NO)CCN2`, the inhibition is -0.32%.

Turning to `O=C(NCCCCCN1CCC(c2ccc(O)cc2)CC1)c1ccc(-c2ccccc2)cc1`, the inhibition stood at 6%.

Turning to `O=C(NC1CCCc2ccccc21)C1CCCN(C(=O)c2ccc(O)c(-c3ccc(Cl)c(Cl)c3)c2)C1` (stereo not given), the inhibition worked out at 2.38%.

As for `NC1=NC(c2ccccc2)N(c2ccccc2)C(N)=N1` (stereo not given), the inhibition is -0.58%.

For `CN(Cc1ccc(-c2ccc(C(F)(F)F)cc2)cc1)C(=O)Cn1c(CCc2cccc(F)c2F)cc(=O)c2ccc(OCC3CCCN3C)cc21` (stereo not given), the inhibition was found to be 4.42%.

For the molecule `Nc1nc(N)c2c(ccc3c2ccn3C2CCCCC2)n1`, the inhibition was found to be 25.7%.

Regarding `CCCCCCCc1c(C)nc2cc(OC)ccc2c1O`, the inhibition is 7.02%.

With `O=C(NC1CCCCC1)c1ccc(O)c(-c2cccc(C(F)(F)F)c2)c1`, the inhibition amounted to 1.27%.

For the molecule `Cc1ccc(-c2ccc(NC(=O)N3CCc4cc(Br)c(N5CCN(C)CC5)cc43)cc2)cn1`, the inhibition was determined as 2.24%.

Take `COc1ccc2nccc([C@@H](O)CN3CCC(NCc4cc5cc(C)ccc5s4)CC3)c2c1`: the inhibition was determined as 21.9%.

With `CN(C)CCN(C)Cc1cccc(-c2cccc(NC(=O)c3cccc(C#N)c3)c2)c1`, the inhibition is 4.89%.

Turning to `O=C(Nc1cccc(C(F)(F)F)c1)c1ccc(S(=O)(=O)NC2CCN(CC3CCCCC3)C2)cc1` (stereo not given), the inhibition came to 4.54%.

Take `COc1ccc2nccc([C@@H](O)CN3CCC(NCc4ccc5c(c4)NC(=O)C(C)S5)CC3)c2c1` (stereo not given in full): the inhibition was determined as 4.38%.

With `O=C(NCCCN1CCC(N2CCCCC2)CC1)c1ccc(N2CCOc3ccccc32)s1`, the inhibition came to 3.19%.

In the case of `CN(C)CCOc1cc(NC(=O)Nc2ccc3c(c2)CCCC3=O)ccc1I`, the inhibition was 4.5%.

In the case of `COc1ccc2nccc([C@@H](O)CN3CCC(NC(=O)C(c4cc5ccccc5o4)N4CCN(C(c5ccccc5)c5ccccc5)CC4)CC3)c2c1` (stereo not given in full), the inhibition was determined as 1.41%.

Regarding `O=c1cc(NCCCNC(c2ccccc2)c2ccc(Cl)c(Cl)c2)[nH]c2ccccc12` (stereo not given), the inhibition is -1.3%.

For the molecule `CC(Sc1nc2sccc2c(=O)n1C)C(=O)Nc1ccc2c(c1)OCO2` (stereo not given), the inhibition worked out at 3%.

Take `COc1ccc2nccc([C@@H](O)CN3CCC(NC(=O)C(=Cc4ccc(C#N)cc4)c4ccc(-c5ccccc5)cc4)CC3)c2c1`: the inhibition is -0.89%.

As to `Cc1ccc(-c2noc(=O)n2CC(=O)Nc2ccccc2-c2ccccc2)cc1`, the inhibition is -0.17%.

With `O=C(Nc1cccnc1)c1cc(-c2cc(Cl)ccc2O)n[nH]1`, the inhibition came to 3.15%.

For `COc1ccc(S(=O)(=O)N(CCCN2CCN(C)CC2)Cc2csc(-c3ccc(CNCc4ccccc4)cc3)n2)cc1`, the inhibition came out at 1.67%.

In the case of `Cc1cc(NCC2CCN(CC3CCCCC3)C2)nc(Nc2ccc(Br)cc2)n1` (stereo not given), the inhibition was found to be 3.47%.

Take `Cc1cc(OCCN2CCCCC2)ccc1NC(=O)c1cccc2c(=O)n(Cc3ccc(Cl)cc3)cnc12`: the inhibition came to 105%.

With `CC1(C)CN(CCC2CCC(NC(=O)/C=C/c3ccccc3F)CC2)Cc2ccc(C#N)cc21` (stereo not given), the inhibition is 1.48%.

In the case of `CCOC(=O)c1ccc(NC(=O)N[C@@H](Cc2ccccc2)C(=O)NC2CCN(Cc3ccc(O)c(OC)c3)C2)cc1` (stereo not given in full), the inhibition was found to be 3.01%.

For `Cc1noc(C)c1-c1cccc(CNCc2cccc(-c3cccc(-c4nc5cccc(C)c5[nH]4)c3)c2)c1`, the inhibition is -0.78%.

As for `CC=CCON1C(=N)NC(=N)NC1(C)C`, the inhibition amounted to 1.8%.

With `CC[C@@H]([C@@H](CC(C)C)C(=O)N[C@@H](CCCCNC(=O)OCc1ccccc1)C(=O)Nc1ccccn1)N(O)C=O`, the inhibition is 3.88%.

Source of the values: ChEMBL document CHEMBL3433997, “St. Jude Leishmania screening dataset” (2016).
